Measured values from PubChem BioAssay (NCI).
This is part of a sample that, as a whole, favours compounds with a hit. Of some 79,000 tested, about 15% had one in any assay. Active and inactive are the calls of the source. No stated cut-off is given here; in the data, active means growth inhibition above about 70%; inactive means the rest.

assay: NCI Yeast Anticancer Drug Screen. Data for the rad50 strain (AID 155);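 further: 0% = growth of vehicle-only cultures of the same strain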; conditions: S. cerevisiae rad50 strain growth inhibition; at 50.0 µM; stronger effect = higher value
Summary of the method: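 Compounds were tested on a yeast strain with an engineered DNA damage repair alteration; the reported value is growth inhibition normalised to vehicle treatment.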

Row | Compound | growth inhibition
1 | CC(=O)Nc1ccc2ccccc2c1SC1CC(=O)N(c2ccccc2)C1=O (stereo not drawn) | -24.1% (inactive)
2 | Clc1ccc(CSc2cnnc(Cl)c2SCc2ccc(Cl)cc2)cc1 | 8.1% (inactive)
3 | CN(C(=O)Sc1ccc([N+](=O)[O-])cc1)c1ccc([N+](=O)[O-])cc1 | 1.3% (inactive)
4 | Nc1nc2c(ccc3ccccc32)[nH]1 | -19.8% (inactive)
5 | O=[N+]([O-])C(C(Cl)=C(Cl)Cl)=C(n1nnc2ccccc21)n1nnc2ccccc21 | 40.6% (inactive)
6 | CC(=O)S | -36.5% (inactive)
7 | O=C(O)C(c1cccs1)C1(O)CCCCC1 (stereo not drawn) | -0.75% (inactive)
8 | CCOC(=O)c1[nH]c(COC(C)=O)c2c1CCCCCCCCCC2 | -6.1% (inactive)
9 | O=C(CC(=O)c1ccccc1)Cc1ccccc1.O=C(CC(=O)c1ccccc1)Cc1ccccc1.[Cu] | 60% (inactive)
10 | CCOC(=O)c1ccccc1[N+](=O)[O-] | 22.8% (inactive)
11 | O=C(NN(C(=O)c1ccc([N+](=O)[O-])cc1)c1ccccc1)c1ccc([N+](=O)[O-])cc1 | 3.1% (inactive)
12 | CC(=O)N1CCC(=O)/C(=C/c2ccccc2)C1 | 4.95% (inactive)
13 | CC(=O)c1ccc(OC(=O)Nc2ccc(Cl)cc2)cc1 | 4.8% (inactive)
14 | CC(=O)Nc1cc(Cl)ccc1SC1OC(COC(C)=O)C(OC(C)=O)C(OC(C)=O)C1OC(C)=O (stereo not drawn) | -10.6% (inactive)
15 | CNC(=S)Nc1cccc(C)c1 | -3.1% (inactive)
16 | Cc1ccc(-n2nc(C)cc2C)nn1 | -3.55% (inactive)
17 | CCC(C(C)O)[N+](=O)[O-] (stereo not drawn) | 32.8% (inactive)
18 | CC(=O)Nc1ccc(/C=C2\C(=O)Nc3ccccc32)cc1 | -15.4% (inactive)
19 | CN1CCN(C)c2nc3ccccc3nc21 | 0.2% (inactive)
20 | CC(C)CCCC(C)C1CCC2(C)C3CCC4C(C)(C)C(OCC(C)(C)C)CCC4(C)C3CCC12C (stereo not drawn) | 34% (inactive)
21 | Cc1cccc(/C=C(\C#N)C(=O)c2ccccc2)c1 | -10.6% (inactive)
22 | CC1CC(C)OC(C)(c2ccccc2)O1 (stereo not drawn) | 21.4% (inactive)
23 | CC(Br)CCc1ccccc1Br (stereo not drawn) | 3.95% (inactive)

assay: NCI Yeast Anticancer Drug Screen. Data for the mec2-1 strain (AID 157); conditions: S. cerevisiae mec2-1 strain, at 50.0 µM, stronger effect = higher value
Summary of the method: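 Growth inhibition is read against vehicle-treated controls after compound exposure of the mec2-1 yeast strain, which is defective in DNA damage repair or cell cycle control.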

Row | Compound | growth inhibition
24 | O=C(CCCc1ccccc1)OCC(=O)c1ccc(-c2ccccc2)cc1 | 6.45% (inactive)
25 | O=COC1CC2CC1c1ccccc12 (stereo not drawn) | -9.7% (inactive)
26 | Cc1cccc(C(O)(c2cccc(C)c2)C2(O)CCCCC2)c1 | -0.45% (inactive)
27 | c1ccc2c(c1)NCCOCCNc1ccccc1OCCNCCO2 | 36.5% (inactive)
28 | CC(SSc1ccc(C(C)(C)C)cc1)c1ccccc1 (stereo not drawn) | -14.2% (inactive)
29 | O=C1C(N=Nc2ccc(S(=O)(=O)Nc3ccccn3)cc2)C(=O)N(c2ccccc2)C(=S)N1c1ccccc1 | 6.1% (inactive)
30 | COc1ccc(NS(=O)(=O)c2ccc(N=Cc3c4ccccc4nc4ccccc34)cc2)nn1 | 95.5% (active)
31 | CN(C)CCCN1c2ccccc2Sc2ccc3ccccc3c21 | -3.45% (inactive)
32 | COC(=O)C1(CC(=O)C2CC2)NC(=S)NC(=O)C1C#N (stereo not drawn) | -10.2% (inactive)
33 | O=C1N=C(c2ccccc2)C(c2ccccc2)N1 (stereo not drawn) | 23.1% (inactive)
34 | COc1ccc(C(=O)C[n+]2cc(Br)cc(Br)c2)cc1 | -12.8% (inactive)
35 | C=C1C(=O)OC2/C=C(\C)C(OC(C)=O)C3OC3C(C)(O)CC(OC(=O)/C(C)=C/C)C12 (stereo not drawn) | 2.2% (inactive)
36 | CC(=O)N/C(=C\c1ccccc1)C(N)=O | 12.9% (inactive)
37 | CNC(=S)N(C)/N=C/c1ccccc1 | 2.4% (inactive)
38 | N#CC(c1ccccc1)N(CCCCCCN(C(=O)c1ccccc1)C(C#N)c1ccccc1)C(=O)c1ccccc1 (stereo not drawn) | 37% (inactive)
39 | CCOC(=O)c1cccc(NC(=O)CCl)c1 | 30.1% (inactive)
40 | CC1(C)C(C#N)C1C1=C(N2CCOCC2)[C@]2(C)C(OC(=O)c3ccccc3)CC[C@@H]2C1 (stereo partly drawn) | -17.2% (inactive)
41 | CC(=O)Nc1ccc2ccccc2c1SC1CC(=O)N(c2ccccc2)C1=O (stereo not drawn) | -3% (inactive)
42 | Clc1ccc(CSc2cnnc(Cl)c2SCc2ccc(Cl)cc2)cc1 | -4.5% (inactive)
43 | CN(C(=O)Sc1ccc([N+](=O)[O-])cc1)c1ccc([N+](=O)[O-])cc1 | 15.2% (inactive)

Row | Compound | growth inhibition
44 | Nc1nc2c(ccc3ccccc32)[nH]1 | 6.8% (inactive)
45 | O=[N+]([O-])C(C(Cl)=C(Cl)Cl)=C(n1nnc2ccccc21)n1nnc2ccccc21 | 34.9% (inactive)
46 | CC(=O)S | -18.4% (inactive)
47 | O=C(O)C(c1cccs1)C1(O)CCCCC1 (stereo not drawn) | -7.2% (inactive)
48 | CCOC(=O)c1[nH]c(COC(C)=O)c2c1CCCCCCCCCC2 | -9.75% (inactive)
49 | O=C(CC(=O)c1ccccc1)Cc1ccccc1.O=C(CC(=O)c1ccccc1)Cc1ccccc1.[Cu] | 22.6% (inactive)
50 | CCOC(=O)c1ccccc1[N+](=O)[O-] | 23.4% (inactive)
51 | O=C(NN(C(=O)c1ccc([N+](=O)[O-])cc1)c1ccccc1)c1ccc([N+](=O)[O-])cc1 | 14.2% (inactive)
52 | CC(=O)N1CCC(=O)/C(=C/c2ccccc2)C1 | 0% (inactive)
53 | CC(=O)c1ccc(OC(=O)Nc2ccc(Cl)cc2)cc1 | 10.1% (inactive)
54 | CC(=O)Nc1cc(Cl)ccc1SC1OC(COC(C)=O)C(OC(C)=O)C(OC(C)=O)C1OC(C)=O (stereo not drawn) | -7.15% (inactive)
55 | CNC(=S)Nc1cccc(C)c1 | 2.65% (inactive)
56 | Cc1ccc(-n2nc(C)cc2C)nn1 | 11.2% (inactive)
57 | CCC(C(C)O)[N+](=O)[O-] (stereo not drawn) | -1.1% (inactive)
58 | CC(=O)Nc1ccc(/C=C2\C(=O)Nc3ccccc32)cc1 | -20.1% (inactive)
59 | CN1CCN(C)c2nc3ccccc3nc21 | 3% (inactive)
60 | CC(C)CCCC(C)C1CCC2(C)C3CCC4C(C)(C)C(OCC(C)(C)C)CCC4(C)C3CCC12C (stereo not drawn) | -5.5% (inactive)
61 | Cc1cccc(/C=C(\C#N)C(=O)c2ccccc2)c1 | 15.3% (inactive)
62 | CC1CC(C)OC(C)(c2ccccc2)O1 (stereo not drawn) | -6% (inactive)
63 | CC(Br)CCc1ccccc1Br (stereo not drawn) | -8.9% (inactive)
